Measurements reported in PubChem BioAssay.
Activity calls are given as the source filed them.

Key:
[1] = small molecules captured by biotinylated probe aFSTL3 – biochemical, small-molecule microarray, fluorescence 635/667, stem cell growth factor project, primary screen (AID 1064); settings: higher = more signal;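 note: measures binding of the biotinylated anti-FSTL3 antibody to printed compounds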
[2] = binders from COS7 lysate, DM2A8 probe, primary screen, torsin A project, cell lysate, small-molecule microarray, fluorescence 635/667 (AID 1065); settings: higher = more signal, COS7 lysate expressing mutant human TOR1A
[3] = small molecules captured by biotinylated probe aFGF2 – biochemical, small-molecule microarray, fluorescence 635/667, stem cell growth factor project, primary screen (AID 1067); settings: higher = more signal;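 note: measures binding of biotinylated aFGF2 protein to printed compounds on slides; z-score merges feature fluorescence and signal-to-noise across triplicate slides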
[4] = small molecules captured by biotinylated probe aFGF10 – biochemical, small-molecule microarray, fluorescence 635/667, stem cell growth factor project, primary screen (AID 1071); settings: higher = more signal;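 note: score merges 667 nm spot intensity and signal to noise from triplicate slides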
[5] = molecular target: Neurogenic locus notch homolog protein 2 (Homo sapiens) (UniProt Q04721); experiment: small molecules binding Notch2 protein – biochemical, small-molecule microarray, 635 nm fluorescence, stem cell growth factors, primary screen (AID 1073); settings: higher = more signal
[6] = molecular target: Pro-neuregulin-1, membrane-bound isoform (Homo sapiens) (UniProt Q02297); experiment: small molecules binding neuregulin-1 protein – biochemical, small-molecule microarray, fluorescence 635/667, psychiatric disease protein project, primary screen (AID 1075); settings: NRG1 binding, 635 nm fluorescence, higher = more signal;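 note: score combines 667 nm spot fluorescence with signal to noise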
[7] = tested on: Neuregulin-1 EGF-like domain; experiment: small molecules binding NRG1 EGF domain – biochemical, small-molecule microarray, 635 nm fluorescence, primary screen (AID 1081); settings: higher = more signal;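 note: binding of the protein to compounds printed on small-molecule microarray slides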
[8] = FRG1 expression reporter modulators in myotubes – cell-based, C2C12 myotubes, firefly/Renilla luciferase, luminescence, FRG1 inhibition for FSHD, primary screen (AID 1084); settings: FRG1 promoter luciferase, higher = more signal, called active from +8 up or from −8 down
[9] = small molecules captured by biotinylated probe aFST – biochemical, small-molecule microarray, fluorescence 635/667, stem cell growth factor project, primary screen (AID 1086); settings: higher = more signal;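 note: score merges 667 nm fluorescence with signal-to-noise of each printed compound spot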
[10] = binders of probe aHhip on microarray, primary screen, stem cell growth factor project, biochemical, small-molecule microarray, fluorescence 635/667 (AID 1087); settings: higher = more signal;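 note: score merges spot fluorescence at 667nm with spot signal to noise ratio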
[11] = tested on: PRMT1 (protein arginine N-methyltransferase 1); experiment: small molecules binding arginine methyltransferase PRMT1 – biochemical, small-molecule microarray, 635 nm fluorescence, primary screen (AID 1088); settings: higher = more signal;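 note: binding of Prmt1 protein to compounds spotted on small-molecule microarray slides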
[12] = growth effects on S. cerevisiae YJM789 – YJM789 clinical isolate, OD600, 24 h, basal, primary screen (AID 1089); settings: higher = more signal, called active from +8 up or from −8 down;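 note: growth of clinical yeast isolate S. cerevisiae YJM 789 seeded 1000 cells per well; test concentration not given here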
[13] = S. pombe growth modifiers, basal conditions – strain 972, OD600, 24 h, no modulator, primary screen (AID 1090);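 note: basal condition with compound alone and no growth modifier present; test concentration not given here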; settings: S. pombe 972 growth, higher = more signal, called active from +8 up or from −8 down
[14] = budding yeast growth modifiers under rapamycin – strain BY4716, OD600, 96 h, primary screen (AID 1091); note: test concentration not given here; settings: S. cerevisiae BY4716 + rapamycin, higher = more signal, called active from +8 up or from −8 down
[15] = molecular target: Torsin-1A-interacting protein 2 (Homo sapiens) (UniProt Q8NFQ8); experiment: small molecules binding lysate-expressed LULL1 – cell lysate, human LULL1 lysate, 635/667 nm fluorescence, primary screen (AID 1092); settings: small-molecule microarray, hLULL1 lysate binding, 635 nm fluorescence; higher = more signal;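 note: probe is lysate of COS7 cells overexpressing human LULL1; score merges per-feature 667 nm fluorescence with signal-to-noise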
[16] = optical density change of DRC41 E. coli – strain DRC41, OD650, 24 h, E. coli filamentation project, primary screen (AID 1093);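 note: MC1000 strain lacking acrAB efflux and sulA so SOS filamentation is blocked; test concentration not given here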; settings: E. coli DRC41 growth, higher = more signal, called active from +8 up or from −8 down
[17] = probe aLefty2 binding to arrayed compounds – biochemical, biotinylated probe, 635/667 nm fluorescence, primary screen (AID 1094); settings: small-molecule microarray, higher = more signal;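 note: score merges spot fluorescence near 667 nm with spot signal-to-noise ratio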
[18] = tested on: Noggin (protein binding on small-molecule microarray); experiment: small molecules binding Noggin protein – biochemical, 635/667 nm fluorescence, primary screen (AID 1095); settings: 635 nm fluorescence, higher = more signal;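 note: score merges 667 nm feature fluorescence with signal to noise over triplicate slides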
[19] = molecular target: Neurogenic locus notch homolog protein 3 (Homo sapiens) (UniProt Q9UM47); experiment: small molecules binding NOTCH3 protein – biochemical, 635/667 nm fluorescence, primary screen (AID 1096); settings: small-molecule microarray, 635 nm fluorescence, higher = more signal
[20] = probe aEGFR binding to arrayed compounds – biochemical, biotinylated probe, 635/667 nm fluorescence, primary screen (AID 1097); settings: small-molecule microarray, higher = more signal;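 note: probe is a biotinylated anti-EGFR antibody binding compounds printed on slides; score combines fluorescence near 667 nm and signal to noise of each spot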

Sequence of Neurogenic locus notch homolog protein 2 (Homo sapiens) (Q04721 whole entry, looked up, canonical isoform): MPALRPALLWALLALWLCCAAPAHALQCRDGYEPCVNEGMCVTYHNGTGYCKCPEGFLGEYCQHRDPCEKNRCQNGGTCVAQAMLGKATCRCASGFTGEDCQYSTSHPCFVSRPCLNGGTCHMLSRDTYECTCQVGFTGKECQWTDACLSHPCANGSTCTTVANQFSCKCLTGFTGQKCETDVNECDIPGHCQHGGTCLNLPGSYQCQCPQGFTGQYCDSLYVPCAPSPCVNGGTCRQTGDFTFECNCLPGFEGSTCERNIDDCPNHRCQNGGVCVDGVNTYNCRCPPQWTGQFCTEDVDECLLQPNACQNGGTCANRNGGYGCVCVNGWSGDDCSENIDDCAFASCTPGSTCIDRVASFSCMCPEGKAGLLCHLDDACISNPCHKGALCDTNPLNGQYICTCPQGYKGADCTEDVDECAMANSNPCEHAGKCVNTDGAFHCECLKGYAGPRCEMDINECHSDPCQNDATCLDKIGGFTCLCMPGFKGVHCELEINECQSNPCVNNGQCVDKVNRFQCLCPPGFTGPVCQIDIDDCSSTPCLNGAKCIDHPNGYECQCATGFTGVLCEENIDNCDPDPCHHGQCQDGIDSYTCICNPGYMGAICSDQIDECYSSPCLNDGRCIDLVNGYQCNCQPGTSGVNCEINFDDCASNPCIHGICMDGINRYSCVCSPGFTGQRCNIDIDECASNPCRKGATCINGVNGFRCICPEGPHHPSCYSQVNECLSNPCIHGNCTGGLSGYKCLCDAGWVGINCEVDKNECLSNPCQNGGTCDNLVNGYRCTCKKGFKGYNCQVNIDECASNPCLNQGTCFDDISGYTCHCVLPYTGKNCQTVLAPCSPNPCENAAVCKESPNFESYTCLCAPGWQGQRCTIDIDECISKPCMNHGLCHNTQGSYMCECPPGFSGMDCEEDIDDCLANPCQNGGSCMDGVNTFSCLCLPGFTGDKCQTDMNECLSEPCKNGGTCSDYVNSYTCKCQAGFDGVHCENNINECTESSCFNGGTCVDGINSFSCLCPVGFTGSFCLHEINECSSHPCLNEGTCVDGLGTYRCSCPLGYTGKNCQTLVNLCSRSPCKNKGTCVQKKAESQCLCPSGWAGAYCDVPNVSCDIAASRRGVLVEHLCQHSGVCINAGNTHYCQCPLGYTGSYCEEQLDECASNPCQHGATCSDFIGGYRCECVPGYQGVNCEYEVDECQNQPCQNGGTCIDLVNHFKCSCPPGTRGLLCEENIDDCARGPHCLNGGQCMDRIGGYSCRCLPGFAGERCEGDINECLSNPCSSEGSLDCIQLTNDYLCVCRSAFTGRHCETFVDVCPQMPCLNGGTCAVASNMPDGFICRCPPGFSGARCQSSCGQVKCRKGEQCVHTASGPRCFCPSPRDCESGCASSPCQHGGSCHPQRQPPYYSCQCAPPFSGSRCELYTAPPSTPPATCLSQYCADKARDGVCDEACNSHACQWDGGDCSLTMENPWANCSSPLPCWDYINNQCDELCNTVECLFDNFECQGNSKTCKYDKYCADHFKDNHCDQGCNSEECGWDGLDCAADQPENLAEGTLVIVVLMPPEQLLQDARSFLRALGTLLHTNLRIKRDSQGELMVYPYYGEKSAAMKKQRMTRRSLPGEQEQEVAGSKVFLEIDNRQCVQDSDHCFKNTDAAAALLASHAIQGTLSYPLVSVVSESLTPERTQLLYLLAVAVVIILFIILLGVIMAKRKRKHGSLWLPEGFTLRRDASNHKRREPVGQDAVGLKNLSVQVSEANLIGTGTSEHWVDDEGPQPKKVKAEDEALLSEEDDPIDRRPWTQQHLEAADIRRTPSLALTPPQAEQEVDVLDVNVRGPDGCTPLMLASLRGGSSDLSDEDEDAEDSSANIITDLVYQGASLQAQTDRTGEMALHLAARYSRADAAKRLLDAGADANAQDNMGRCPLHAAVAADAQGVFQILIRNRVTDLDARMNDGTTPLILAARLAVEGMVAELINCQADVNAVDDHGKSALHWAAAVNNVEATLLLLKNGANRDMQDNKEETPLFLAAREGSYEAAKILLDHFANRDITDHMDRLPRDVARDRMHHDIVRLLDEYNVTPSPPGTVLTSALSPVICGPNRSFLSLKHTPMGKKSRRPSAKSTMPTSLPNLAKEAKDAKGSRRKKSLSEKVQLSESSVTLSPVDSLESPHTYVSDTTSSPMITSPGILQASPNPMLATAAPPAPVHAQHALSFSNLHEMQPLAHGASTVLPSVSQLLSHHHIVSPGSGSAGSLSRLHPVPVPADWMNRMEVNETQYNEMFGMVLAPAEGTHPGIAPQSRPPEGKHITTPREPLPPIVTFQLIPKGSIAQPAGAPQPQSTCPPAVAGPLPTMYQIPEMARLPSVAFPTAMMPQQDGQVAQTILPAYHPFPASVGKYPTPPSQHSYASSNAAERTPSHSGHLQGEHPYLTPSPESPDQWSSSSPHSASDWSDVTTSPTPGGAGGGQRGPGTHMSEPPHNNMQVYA
Sequence of Torsin-1A-interacting protein 2 (Homo sapiens) (Q8NFQ8 whole entry, looked up): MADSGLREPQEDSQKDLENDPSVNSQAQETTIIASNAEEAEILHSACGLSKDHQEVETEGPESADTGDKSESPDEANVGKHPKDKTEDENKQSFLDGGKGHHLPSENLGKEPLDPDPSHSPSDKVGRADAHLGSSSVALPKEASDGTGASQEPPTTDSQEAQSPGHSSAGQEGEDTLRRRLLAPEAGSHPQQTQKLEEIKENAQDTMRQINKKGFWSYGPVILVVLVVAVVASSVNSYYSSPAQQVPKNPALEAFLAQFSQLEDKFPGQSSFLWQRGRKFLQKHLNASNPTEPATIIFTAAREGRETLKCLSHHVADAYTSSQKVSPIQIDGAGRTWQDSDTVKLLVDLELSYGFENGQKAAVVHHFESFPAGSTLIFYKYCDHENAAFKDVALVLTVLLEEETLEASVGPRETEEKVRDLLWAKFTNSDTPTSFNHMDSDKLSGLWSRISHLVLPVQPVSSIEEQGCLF
Sequence of Pro-neuregulin-1, membrane-bound isoform (Homo sapiens) (Q02297 whole entry, looked up, the tested form may be a part, canonical isoform): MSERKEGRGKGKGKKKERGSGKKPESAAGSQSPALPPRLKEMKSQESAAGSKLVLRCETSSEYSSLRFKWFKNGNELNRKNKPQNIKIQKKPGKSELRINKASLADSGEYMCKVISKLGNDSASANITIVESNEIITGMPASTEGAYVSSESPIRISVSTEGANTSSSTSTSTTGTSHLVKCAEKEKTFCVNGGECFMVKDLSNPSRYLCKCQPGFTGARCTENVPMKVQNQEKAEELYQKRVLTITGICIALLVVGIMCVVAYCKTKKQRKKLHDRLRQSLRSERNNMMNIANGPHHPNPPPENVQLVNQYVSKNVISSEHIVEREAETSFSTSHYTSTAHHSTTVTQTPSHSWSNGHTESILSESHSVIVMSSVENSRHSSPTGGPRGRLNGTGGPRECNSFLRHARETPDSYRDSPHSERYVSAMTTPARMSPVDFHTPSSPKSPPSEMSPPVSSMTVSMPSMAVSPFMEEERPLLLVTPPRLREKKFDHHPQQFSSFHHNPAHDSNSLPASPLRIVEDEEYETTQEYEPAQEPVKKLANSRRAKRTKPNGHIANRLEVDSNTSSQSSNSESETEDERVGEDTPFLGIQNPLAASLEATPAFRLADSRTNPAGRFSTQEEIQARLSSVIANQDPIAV

| SMILES | composite z-score [1] | composite z-score [2] | composite z-score [3] | composite z-score [4] | composite z-score [5] | composite z-score [6] | composite z-score [7] | z-score [8] | composite z-score [9] | composite z-score [10] | composite z-score [11] | z-score [12] | z-score [13] | z-score [14] | composite z-score [15] | z-score [16] | composite z-score [17] | composite z-score [18] | composite z-score [19] | composite z-score [20] |
| --- | --- | --- | --- | --- | --- | --- | --- | --- | --- | --- | --- | --- | --- | --- | --- | --- | --- | --- | --- | --- |
| COC(=O)CCCCCCC(=O)Nc1ccc(NC(=O)CCCC[P+](c2ccccc2)(c2ccccc2)c2ccccc2)cc1 | -0.493 | 0.725 | -0.0639 | 0.695 | 0.336 | -0.31 | 0.166 | 0.789 (inactive) | 0.352 | -0.0296 | -0.148 | -1.65 (inactive) | -7.18 (inactive) | -0.786 (inactive) | -0.891 | -18.9 (active) | -0.232 | 1.23 | 0.973 | 0.0042 |
| COC(=O)c1ccc([C@H](NC(=O)c2ccco2)[C@]2(C)C[C@H]2C2CCCCC2)cc1 | 0.685 | -0.462 | -0.0301 | -0.11 | 0.329 | 1.12 | -0.808 | -0.622 (inactive) | 0.488 | 2.5 | -1.67 | 0.0339 (inactive) | 0.17 (inactive) | 0.605 (inactive) | 1.45 | -1.49 (inactive) | -0.0986 | -0.586 | -0.436 | -0.192 |
| [N-]=[N+]=NCc1ccccc1[C@H]1OC(c2ccc(OCCCO)cc2)=N[C@@]1(CCS(=O)(=O)c1ccccc1)C(=O)N1CCCCC1 | 0.974 | 1.28 | 0.248 | 0.4 | 1.51 | 1.79 | 1.33 | 0.225 (inactive) | 1.42 | -0.191 | 1.55 | 0.341 (inactive) | -0.0527 (inactive) | 3.75 (inactive) | 3.34 | -0.334 (inactive) | 0.574 | 0.876 | 0.992 | 0.283 |
| COc1ccc(-c2cc3c(c(CCc4ccccc4)n2)[Si](C(C)C)(C(C)C)OC3)cn1 | -0.33 | 0.239 | -0.0537 | 0.0473 | 0.247 | -0.352 | 0.197 | 0.943 (inactive) | 0.21 | 0.113 | -0.876 | 0.275 (inactive) | -0.726 (inactive) | 0.333 (inactive) | 0.781 | -0.43 (inactive) | -0.248 | 0.325 | 0.312 | -0.0828 |
